Bioassay records deposited in PubChem BioAssay by National Center for Advancing Translational Sciences (NCATS).
Nrf2 block: Nrf2 qHTS screen for inhibitors; A549 ARE-Fluc reporter, luciferase luminescence, 18-24 h; Potency, µM (doses to about 46 µM), for inactives: top-dose activity change, negative = inhibition, actives largely listed as inhibitors; actives 2.1% (n = 360,000); AID 504444, 2011; further: on the % scale 0 is the no-effect control and ±100 the full control effect; nearly all actives have a fitted effect of over 60% in size
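Concentration-response testing used A549 ARE_Fluc cells at 5000 cells/well. Following an 18-24 h compound incubation, viability was read by fluorescence (Ex 405/Em 525) and luciferase output by luminescence.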
Nrf2 activator: qHTS of Nrf2 Activators; Potency, µM (titrated, usually from 46.1 µM), for the others: at the highest dose activation, usual class: activators; actives 0.31% (n = 410,000); AID 624171, 2012; AREc32 ARE-luciferase reporter (MCF7-derived line), luminescence, 24 h; further: % of control where 0% means no effect; nearly all actives have a fitted effect of over 65% in size
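Cells of the AREc32 ARE-luciferase line are plated in OPTI-MEM containing 5% FBS and left overnight at 37 deg C. Compounds are pinned in, incubation continues 24 hr, and firefly luciferase signal is then measured.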
mIDH1 inhibitor: qHTS for Inhibitors of mutant isocitrate dehydrogenase 1 (IDH1): qHTS | actives 0.093% (n = 390,000) | AID 602179, 2012 | IDH1-R132H enzyme, NADPH consumption, diaphorase/resazurin fluorescence | Isocitrate dehydrogenase [NADP] cytoplasmic (Homo sapiens), O75874 | Potency, µM (series often up to 76.6 µM), for the others: at the highest dose activity change, negative = inhibition, hits mostly inhibitors; further: on the % scale 0 is the no-effect control and ±100 the full control effect; nearly all actives have a fitted effect of over 65% in size
Target sequence (O75874 whole entry R132H, stated change not applied): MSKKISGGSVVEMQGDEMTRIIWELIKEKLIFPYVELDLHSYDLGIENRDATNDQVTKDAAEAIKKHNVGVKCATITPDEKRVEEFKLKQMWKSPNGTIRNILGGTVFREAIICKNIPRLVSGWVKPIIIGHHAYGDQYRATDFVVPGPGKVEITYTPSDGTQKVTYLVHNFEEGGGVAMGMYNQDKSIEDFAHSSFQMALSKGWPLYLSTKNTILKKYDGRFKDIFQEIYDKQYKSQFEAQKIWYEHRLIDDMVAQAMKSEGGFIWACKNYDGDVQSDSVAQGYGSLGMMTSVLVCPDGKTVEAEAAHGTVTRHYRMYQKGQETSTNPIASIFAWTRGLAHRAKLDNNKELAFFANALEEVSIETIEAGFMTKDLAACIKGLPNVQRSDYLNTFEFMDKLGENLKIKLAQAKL
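IDH1-R132H (0.5 ug/mL) preincubated 30 min with compound, then NADPH (0.016 mM) and alpha-KG (2 mM) added; 80 min at RT, pH 7.5. Remaining NADPH coupled via diaphorase/resazurin to fluorescence (540/590 nm); concentration-response curves normalized to no-enzyme control.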
A549 tox: Nrf2 qHTS screen for inhibitors: counterscreen for cytotoxicity; A549 ARE-Fluc cells, CellTiter-Fluor viability, 18-24 h; Potency, µM (doses to about 46 µM), inactives show at the top dose activity change, negative = cytotoxicity, hits mostly inhibitors; actives 0.16% (n = 390,000); AID 504648, 2011; further: on the % scale 0 is the no-effect control and ±100 the full control effect
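A549 ARE_Fluc cells in 5% FBS OPTI-MEM were exposed to compounds in concentration-response for 18-24 h at 37 deg C. Viability was read by CellTiter-Fluor fluorescence (Ex 405/Em 525) after 30 min, before the luciferase read.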
ELG1 repair inh: qHTS screen for small molecules that inhibit ELG1-dependent DNA repair in human embryonic kidney (HEK293T) cells expressing luciferase-tagged ELG1 | actives 2.3% (n = 330,000) | HEK293T ELG1-luciferase reporter, luminescence, 16 h; DNA damage induced by 5-fluorouridine | Potency, µM (doses to about 46.1 µM), for inactives: at the top dose activity change, negative = inhibition, actives largely listed as inhibitors; further: on the % scale 0 is the no-effect control and ±100 the full control effect; nearly all actives have a fitted effect of over 55% in size
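Step one: seed 2,000 cells per well. Step two: pin-transfer compound or DMSO alongside 5-fluorouridine. Step three: incubate 16 hr, 37 °C, 5% CO2. Step four: add ONE-Glo, wait 30 min, read luminescence.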
* marks the source's active call; other numbers are inactive results. Hits are enriched below; roughly 3.8% of the tested compounds scored in any of these assays. The call rests on the fitted dose curve; in most records, active means well fitted curve in the direction sought with a large enough effect; inconclusive means small, poorly fitted or top-dose-only effect, or another doubt; inactive means no such curve, though single readings can be large; an effect the other way counts as inactive or inconclusive. Potency means the concentration at half of the fitted maximal effect.

What do the screens show for `Cc1cccc(NC(=O)Cn2c(=O)n(CC3CCC(C(=O)NCCc4ccccc4)CC3)c(=O)c3ccccc32)c1` (stereo not given)?
Nrf2 block: inconclusive; Nrf2 activator: -1%; mIDH1 inhibitor: -2%; A549 tox: -13%

Results for CC(C)(C)c1ccc(-c2nnc(SCCC#N)n2C2CCCC2)cc1 ?
Nrf2 block: 21µM*; Nrf2 activator: 2%; mIDH1 inhibitor: 2%; A549 tox: inconclusive; ELG1 repair inh: -15%

What do the screens show for `N#CCCn1cc(C=C(C#N)C#N)c(-c2ccc(-c3ccccc3)cc2)n1`?
Nrf2 block: 12%; Nrf2 activator: 2%; mIDH1 inhibitor: 6%; A549 tox: -6%; ELG1 repair inh: -19%

What do the screens show for `COc1ccc(CCNC(=O)Cn2cc(S(=O)(=O)Cc3ccccc3Cl)c3ccccc32)cc1OC`?
Nrf2 block: -29%; Nrf2 activator: 6%; mIDH1 inhibitor: -10%; A549 tox: -3%

How did O=C1C2C(C(=O)N1CCN1CCN(Cc3ccc([N+](=O)[O-])cc3)CC1)[C@H]1C=C[C@@H]2C1 (stereo not given in full) do in these assays?
Nrf2 block: inconclusive; Nrf2 activator: 0%; mIDH1 inhibitor: 5%; A549 tox: -3%; ELG1 repair inh: 16µM*

Results for COc1cc(C2c3c(-c4ccccc4O)n[nH]c3C(=O)N2Cc2ccncc2)ccc1O (stereo not given) ?
Nrf2 block: 7%; Nrf2 activator: 3%; mIDH1 inhibitor: 15%; A549 tox: 8%

What do the screens show for `O=C(Nc1ccc(F)cc1)C1CCN(c2ncnc3c2nc2n3CCCCC2)CC1`?
Nrf2 block: -7%; Nrf2 activator: 0%; mIDH1 inhibitor: 4%; A549 tox: -2%; ELG1 repair inh: inconclusive

How did COCCn1nnnc1C(CC(C)C)N1CCN(c2nc3ccccc3s2)CC1 (stereo not given) do in these assays?
Nrf2 block: 2%; Nrf2 activator: -2%; mIDH1 inhibitor: 21%; A549 tox: -8%; ELG1 repair inh: 3%

How did N#CCc1c(C#N)c(N)nc(N2CCN(Cc3ccc4c(c3)OCO4)CC2)c1C#N do in these assays?
Nrf2 block: -12%; Nrf2 activator: 3%; mIDH1 inhibitor: 4%; A549 tox: 14%; ELG1 repair inh: 18µM*

What do the screens show for `O=C(COc1ccc(Cl)cc1Br)Nc1cccc(S(=O)(=O)N2CCCC2)c1`?
Nrf2 block: inconclusive; Nrf2 activator: 4%; mIDH1 inhibitor: 3%; A549 tox: -4%; ELG1 repair inh: -14%

Results for O=C(c1ccc(Cl)c(S(=O)(=O)N2CCCCC2)c1)N1CCN(c2ccccc2)CC1 ?
Nrf2 block: 23µM*; Nrf2 activator: -1%; mIDH1 inhibitor: 2%; A549 tox: -18%; ELG1 repair inh: inconclusive

What do the screens show for `Cc1ccc2nc(SC(C)C(=O)Nc3cccc([N+](=O)[O-])c3)[nH]c2c1` (stereo not given)?
Nrf2 block: 21µM*; Nrf2 activator: 7%; mIDH1 inhibitor: 3%; A549 tox: -15%; ELG1 repair inh: inconclusive

Results for CCOC(=O)c1c(C)oc2nc(C)nc(NCc3ccc(F)cc3)c12 ?
Nrf2 block: inconclusive; Nrf2 activator: -1%; mIDH1 inhibitor: -8%; A549 tox: -1%

What do the screens show for `O=C(NCc1ccccc1Br)c1ccc(-n2cnc3cccnc32)cc1`?
Nrf2 block: -17%; Nrf2 activator: -1%; mIDH1 inhibitor: 0%; A549 tox: 10%

What do the screens show for `O=c1[nH]c(C2CCN(S(=O)(=O)c3cccc(Cl)c3)CC2)nc2c1nnn2Cc1ccccc1`?
Nrf2 block: 15µM*; Nrf2 activator: 5%; mIDH1 inhibitor: -4%; A549 tox: inconclusive; ELG1 repair inh: inconclusive

How did Cc1noc(C)c1-c1ccc2ncnc(NC(C)c3ccccc3)c2c1 (stereo not given) do in these assays?
Nrf2 block: 23µM*; A549 tox: 6%
